Bioassay records (PubChem BioAssay)
CYP2C19 inhib: human CYP2C19 inhibition; CYP2C19 Supersomes, luciferin-H EGE luminescence, 30 min; inhibition, % at 5 µM; actives 21% (n = 96,000); AID 778;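 active = CYP2C19 inhibition above a set limit at 5 µM in the primary screen, cut at about 50% in these data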;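 also: plate controls were negative control wells for no effect and 2.5 mM tranylcypromine positive control for full effect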
CYP2C9 activ: CYP2C9 (human) activation | recombinant CYP2C9, luciferin-H conversion, luminescence; hits give high values; factor 1 = untreated enzyme, 0 = blocked | P11712 | actives 1.4% (n = 96,000) | AID 1024 | activation factor at 5 µM;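 active = activation factor of 2 or more for CYP2C9 at a 5 µM dose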;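 also: 0 = sulfaphenazole-blocked wells and 1 = vehicle-only wells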
Target sequence (P11712 whole entry, looked up): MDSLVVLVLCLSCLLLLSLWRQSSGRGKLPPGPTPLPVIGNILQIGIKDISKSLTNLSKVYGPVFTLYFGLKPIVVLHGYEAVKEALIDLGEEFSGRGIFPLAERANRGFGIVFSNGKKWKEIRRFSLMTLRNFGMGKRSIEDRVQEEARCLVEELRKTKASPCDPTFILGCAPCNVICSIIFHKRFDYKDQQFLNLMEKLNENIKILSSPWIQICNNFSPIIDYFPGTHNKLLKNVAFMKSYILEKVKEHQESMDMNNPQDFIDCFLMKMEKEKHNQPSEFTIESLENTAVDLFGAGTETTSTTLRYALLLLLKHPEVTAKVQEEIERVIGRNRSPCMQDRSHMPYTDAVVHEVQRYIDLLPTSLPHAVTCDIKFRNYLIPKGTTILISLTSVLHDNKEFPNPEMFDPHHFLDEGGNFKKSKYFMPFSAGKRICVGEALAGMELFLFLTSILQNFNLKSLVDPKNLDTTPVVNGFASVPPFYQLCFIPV
PostGolgi ctrl: inhibits growth of the yeast control strain; efflux-deficient yeast background strain, growth absorbance A615, 16 h; inhibition, % at 10 µM; actives 5% (n = 98,000)
CYP2C19 activ: cytochrome P450 2C19 (human) activation; P33261; recombinant CYP2C19, luciferin-H EGE luminescence; hits give high values; 0 = fully inhibited enzyme, 1 = untreated enzyme; activation factor at 5 µM; 96,000 tested, under 10 active;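 active = activation factor of at least 2 at 5 µM in the primary screen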;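 also: 0 = wells with 2.5 mM tranylcypromine and 1 = vehicle-only wells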
CYP2C9 inhib: human CYP2C9 inhibition; CYP2C9 Supersomes, luciferin-H conversion, luminescence; actives 20% (n = 96,000); inhibition, % at 5 µM;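 active = blocking of liver enzyme CYP2C9 beyond about 50% at 5 µM, limit read from the data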
PostGolgi yeast: growth inhibition of a yeast mutant, post-Golgi transport screen; inhibition, % at 10 µM; post-Golgi transport phenotypic cell assay; AID 739; actives 0.9% (n = 98,000);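 also: yeast cells grown in 1536-well plates; yeast grown about 18 h at 30C before absorbance read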
* marks the source's active call; other numbers are inactive results; x = not tested or not shown; ! = not confirmed by another sample. A selection: hits, their analogues and other compounds. The true share with any hit is near 32%. Rule as the data show it, unless noted: active = inhibition above about 30%; inactive = the rest.

SMILES	CYP2C19 inhib	CYP2C9 activ	PostGolgi ctrl	CYP2C19 activ	CYP2C9 inhib	PostGolgi yeast
O=C(Nc1ccncc1)c1ccccc1F	64.3*	0.6	42.4*	0.4	44.6	-7.4
Cc1cc(=O)n2c(-c3ccccc3C)n[nH]c2n1	-2.3	1	4.6	1	3.5	31.0*
CC1(C)OC(=O)N(c2ccccc2)C12C=Cc1cc(Br)ccc1O2 (centres undefined)	82.8*	0.2	21.5	0.2	85.0*	14.1
COC(=O)c1ccccc1NC(=O)C(C)Oc1ccccc1 (centres undefined)	x	x	11.9	x	x	-0.3
CCCCn1c(N)c(-c2nc3ccccc3s2)c2c([N+](=O)[O-])nn(C)c(=O)c21	28.6	0.6	4.3	0.7	35.1	-9.0
O=C1COc2ccc(C(=O)COC(=O)CCc3ccc(S(=O)(=O)N4CCOCC4)cc3)cc2N1	-4.9	0.8	-3.0	1	19.6	24.1
O=C(Nc1nc(-c2ccccc2)cs1)c1ccc(Br)o1	23.6	0.6	27.4	0.8	37.3	-3.3
O=C(CN1CCc2ccccc2C1)c1cccs1	92.3*	0.8	-5.2	0.1	24.1	-1.3
Cc1ccc2[nH]cc(CCNC(=O)Nc3ccccc3)c2c1	97.1*	0.5	7.8	0	53.5*	-1.8
CC(C)Cc1cc(C(=O)N2CCN(c3ccc(F)cc3)CC2)no1	75.8*	0.3	-2.1	0.2	65.0*	11.8
COCCn1cnnc1SCC(=O)Nc1ccccc1C(=O)Nc1ccc2c(c1)OCO2	57.5*	0.1	4.8	0.4	93.5*	-3.0
O=C(C1CCCN1S(=O)(=O)c1ccc(Cl)c(Cl)c1)N1CCCCC1 (centres undefined)	1.4	2.6*	5.0	1	-161.0	13.9
CCOc1cccc(N2C(=O)CC(N3CCN(c4ccc(S(=O)(=O)CC)cc4)CC3)C2=O)c1 (centres undefined)	6.4	0.7	-13.0	0.9	32.5	-10.5
COc1ccc(CN(Cc2ccccn2)C(=O)CN2C(=O)COc3ccccc32)cc1	47.4	0.6	1.3	0.5	41.7	-11.4
O=C(O)CCSc1ccc2ccccc2n1	5.1	1	44.1*!	0.9	2.2	0.8
CCCNC(=O)CC1C(=O)N(Cc2ccccc2)C(C)c2nc3ccccc3n21 (centres undefined)	67.3*	0.9	-1.1	0.3	10.1	-4.1
CON(C)c1nc(OCCNC(=O)OCc2ccc(Cl)cc2Cl)nc(N(C)C)n1	35.5	0.4	9.9	0.6	63.2*	10.0
CCOC(=O)c1c2ccc(OCC(=O)N/N=C/c3ccccc3C(F)(F)F)cc2n2ccccc12	16.5	0.4	-1.9	0.8	58.7*	-6.0
Cn1c(-c2ccc(F)cc2)cnc1NCc1ccc(F)cc1	68.9*	0.7	2.4	0.3	28.1	-1.0
CC1CC(=O)c2cnc(NCC3CCCO3)nc2C1 (centres undefined)	1.7	1.1	1.9	1	-8.9	1.0
c1cc(-c2nnc3sc(C4CCCCC4)nn23)ccn1	88.0*	0.8	2.1	0.1	20.6	7.7
CCCCOCCCNS(=O)(=O)c1ccccc1	43.7	0.9	-2.0	0.6	13.1	0.5
COc1ccccc1-c1cc(-c2ccc(C)cc2)nc(SCc2nnc(-c3ccccc3)o2)c1C#N	13.8	0.3	6.2	0.9	69.1*	-0.2
Cc1ccc2c(c1)c(CC(=O)Nc1ccc(C)c(F)c1)c(C(=O)O)n2C	36.1	0.2	2.5	0.6	84.3*	23.1
CCc1nnc(NC(=O)C2COc3ccccc3O2)s1 (centres undefined)	14.5	0.4	10.9	0.9	55.8*	-5.1
SMILES	CYP2C19 inhib	CYP2C9 activ	PostGolgi ctrl	CYP2C19 activ	CYP2C9 inhib	PostGolgi yeast
Brc1[nH]nc2ccccc12	10.4	1.1	5.2	0.9	-11.5	16.6
O=C(Nc1ccc(Cc2ccncc2)cc1)c1ccc(Br)o1	86.7*	0	5.1	0.1	96.8*	1.7
O=C(CSc1nnc(-c2cccnc2)n1-c1ccccc1)N1CCN(c2ccc(F)cc2)CC1	92.0*	0.4	-7.0	0.1	63.7*	-0.5
Cc1ccc(/C=C/S(=O)(=O)N2CCC(C(=O)O)CC2)cc1	-12.8	1.1	1.8	1.1	-10.3	8.5
COC(=O)c1ccc(C(=O)OC)c(N)c1	17.0	0.9	6.7	0.8	9.8	2.2
COc1cc(OC)cc(-c2nnc(SCC(=O)N(C(C)C)C(C)C)o2)c1	72.0*	2.3*	25.7	0.3	-133.2	12.0
COc1ccccc1N1CCN(C(=O)c2cc3c(=O)n(C)c4ccccc4c3n2C)CC1	88.9*	0.4	-3.1	0.1	60.6*	4.9
CCOC(=O)C1CCCN(C(=O)COC(=O)C2=COCCO2)C1 (centres undefined)	24.7	1.1	8.6	0.8	-14.6	2.8
CCc1nnc(NC(=O)NC(C)(C)C)s1	-0.2	0.9	8.2	1	12.2	2.9
Cc1ccc(S(=O)(=O)NC(C)(C)CSc2nncn2C)cc1	40.5	1.1	-0.1	0.6	-8.9	-4.2
O=C(O)CSc1nnnn1-c1ccc2c(c1)OCCO2	-17.6	1	3.1	1.2	3.5	6.0
CN(C)c1nc(-c2ccccc2)c2cnn(Cc3ccccc3)c2n1	66.8*	0.7	10.8	0.3	35.0	1.7
CN(C(=O)c1cccc(N2C(=O)C3CC=CCC3C2=O)c1)C1CCCCC1 (centres undefined)	x	x	-1.5	x	x	10.4
Cc1ccccc1Cn1c(Cc2ccccc2)nc2ccccc21	37.4	0.8	34.4*	0.6	24.7	-12.3
CCn1c(SCC(=O)Nc2sc3c(c2C(N)=O)CCC(C)C3)nnc1-c1ccco1 (centres undefined)	21.8	0.6	12.8	0.8	40.8	4.8
COc1cccc(N2CCN(C(=O)CN(C)S(=O)(=O)c3ccc4c(c3)CCC(=O)N4)CC2)c1	12.9	0.5	-1.3	0.9	45.7	-1.7
CCOC(=O)c1nnn(-c2nonc2-n2cccc2)c1C	43.8	0.6	4.6	0.6	40.7	4.2
CCCCOC(=O)Nc1nc(C)c(C(=O)OCC)s1	39.9	0.7	12.3	0.6	29.4	0.5
CN(C(=O)c1ccc(Cl)c(S(=O)(=O)N2CCOCC2)c1)c1ccccc1C(=O)O	-7.7	0.9	-1.3	1.1	6.8	-8.3
CC1CCN(CC(O)COC2CCC(C(C)(C)C)CC2)CC1 (centres undefined)	5.2	1.1	97.9*	0.9	-7.7	97.0*
Cc1cc(NC(=O)CSc2nc3ccccc3n2CC(=O)N2CC(C)CC(C)C2)no1 (centres undefined)	9.9	0.7	2.1	0.9	26.7	2.0
CCOc1cc(S(=O)(=O)NCCc2ccc(OC)c(OC)c2)c(OCC)cc1-n1cnnn1	13.2	0.2	8.8	0.9	75.8*	4.5
